Results taken from PubChem BioAssay AID2685 (National Center for Advancing Translational Sciences (NCATS), 2010).
Among all 320,000 compounds or so, about 2,100 (0.66%) were called active. Roughly 53% stayed inconclusive and do not appear here. The call rests on the fitted dose curve; in most records, active means well fitted inhibition curve with a large enough effect in the signal ratio, with a control signal flat (not every such curve was filed as active); inconclusive means small, poorly fitted or top-dose-only effect, or effect the other way, or a change in a side signal; inactive means flat fitted curve, though single readings scatter; the % refers to the signal ratio. The full list was thinned out, with actives kept by preference.
Potency means the concentration at half of the fitted maximal effect.

Assay: qHTS Assay for Lipid Storage Modulators in Drosophila S3 Cells;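 on cell number change: cells counted by Cell Tracker Red CMTPX staining in the red channel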
Settings: BODIPY lipid droplet fluorescence, 18-24 h, cells fed with added oleic acid; cell number change: measured here: cell count max response; series mostly up to 46.1 µM
How it was run: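 Laser-scanning cytometry quantifies lipid droplet accumulation (500–530 nm total intensity; droplet/cell object ratio) in oleic acid-fed (400 uM added) Drosophila S3 cells treated with a concentration series. 20 uM Triacsin C defined 100% inhibition.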
In the case of `CCc1ccc(OCCn2ccnc2)cc1`, the Potency is reported as “inactive” and the cell number change is reported as -22.2%. For `OC(COc1ccccc1)CN1CCOCC1` (stereo unspecified), the Potency was “inactive” and the cell number change was 9.9%. For `COC(=O)CN(n1cnnc1)S(=O)(=O)c1ccccc1Cl`, the Potency was “inactive” and the cell number change was -1.98%. For `CC(C)CC(OC(=O)c1nsc(Cl)c1Cl)C(=O)NCc1cccs1` (stereo unspecified), the Potency was “inactive” and the cell number change was -3.42%. In the case of `CCCC(=O)Nc1ccc(C(=O)N/N=C/c2ccc([N+](=O)[O-])o2)cc1`, the Potency is reported as 14.6 µM (active) and the cell number change is reported as -15.2%. In the case of `COc1ccc(Cc2nnc(SCC(=O)Nc3cc(Cl)ccc3C)[nH]c2=O)cc1`, the Potency is reported as “inactive” and the cell number change is reported as -4.71%. In the case of `CC[N+]1=C(C)C(C)(C)c2cc(C)ccc21`, the Potency is reported as 0.231 µM (active) and the cell number change is reported as -16.1%. In the case of `Cc1cc(C(=O)Nc2ccncc2)ccc1[N+](=O)[O-]`, the Potency is reported as “inactive” and the cell number change is reported as -15%. In the case of `C=CCN(C(=O)c1ccccc1)C1CCS(=O)(=O)C1` (stereo unspecified), the Potency is reported as “inactive” and the cell number change is reported as 22.7%. For `Cc1nc(N2CCCCC2)c2c(-c3cccs3)csc2n1`, the Potency was “inactive” and the cell number change was 4.97%. With `CCOC(=O)/C(C#N)=C/c1cc2cc(C)c(C)cc2nc1Cl` the Potency was “inactive” and the cell number change was -0.849%. For `Cc1cccc(C)c1OCc1cc(C(=O)N2CCC(c3ccncc3)CC2)no1`, the Potency was “inactive” and the cell number change was -16.1%. In the case of `CC1CN(Cc2ccccc2)C(C)CC1O` (stereo unspecified), the Potency is reported as “inactive” and the cell number change is reported as 13.3%. For `C/C(=N/NC(=O)c1ccc2nc[nH]c2c1)c1cccs1`, the Potency was “inactive” and the cell number change was 9.11%. For `COc1cccc(CC(=O)N(CCC2=CCCCC2)c2c(N)n(Cc3ccccc3)c(=O)[nH]c2=O)c1`, the Potency was “inactive” and the cell number change was -11.8%. With `CN1CCN(c2nc(-c3cccnc3)nc3scc(-c4ccccc4)c23)CC1` the Potency was “inactive”. For `COc1ccc(NC(=O)CSc2nc3ccccc3nc2N2CCCCC2)cc1`, the Potency was “inactive” and the cell number change was -10.4%. With `Cc1ccc(Cl)cc1N(CC(=O)NC1CCCC1)C(=O)c1csnn1` the Potency was 0.82 µM (active) and the cell number change was 11.3%. In the case of `COC(=O)c1ccc(NC(=O)CSc2nc(=O)n3cccc(C)c3n2)cc1`, the Potency is reported as “inactive” and the cell number change is reported as -5.09%. With `Cc1cc(C)c2nc(-c3ccncc3)cc(C(=O)N3CCN(Cc4ccccc4Cl)CC3)c2c1` the Potency was “inactive” and the cell number change was -25.7%. With `COc1ccc(N2CCN(CC(=O)Nc3cccc(S(=O)(=O)N4CCOCC4)c3)CC2)cc1` the Potency was 16.4 µM (active) and the cell number change was -21.6%. For `COc1ccc(N2CCN(C(=O)CCNS(=O)(=O)c3cc(Br)cnc3N)CC2)cc1`, the Potency was “inactive”. For `COCCn1nnnc1C(c1ccc(OC)cc1)N1CCN(C(=O)c2ccco2)CC1` (stereo unspecified), the Potency was “inactive” and the cell number change was 10.8%. For `COc1ccc(OCC(=O)NNC(=O)Cn2c(=O)cnc3ccccc32)cc1`, the Potency was “inactive” and the cell number change was 2.51%. With `Cn1c2c(c(=O)n(C)c1=O)C(NC(=O)c1ccco1)(C(F)(F)F)C(=O)N2` (stereo unspecified) the Potency was “inactive” and the cell number change was 6.96%. With `Cc1ccc2c(CN3CCOCC3)cc(=O)oc2c1` the Potency was “inactive” and the cell number change was 3.55%. For `Cc1c(Br)cc(C(=O)O)c(C)c1C`, the Potency was 25.9 µM (active) and the cell number change was -29.4%. For `CCCN(CC1CC1)C(=O)COC(=O)c1[nH]c(C)c(C(=O)OCC)c1C`, the Potency was “inactive” and the cell number change was -17.3%. In the case of `O=C(CCCC(=O)OCC(F)(F)C(F)F)Nc1ccc(NC(=O)CCCC(=O)OCC(F)(F)C(F)F)cc1`, the Potency is reported as “inactive” and the cell number change is reported as 25.6%. With `CN(CC(=O)Nc1c(Cl)cccc1Cl)C(=O)c1ccncc1` the Potency was “inactive” and the cell number change was 22.3%. With `S=C(NCc1ccccc1)N1CCn2cccc2C1c1ccncc1` (stereo unspecified) the Potency was “inactive” and the cell number change was 5.96%. For `Cc1ccc(C2=NCCn3c2c2ccc([N+](=O)[O-])cc2[n+]3[O-])cc1`, the Potency was 0.58 µM (active) and the cell number change was -25.9%. In the case of `COc1ccc(N2CCN(C(=O)Cn3c(=O)c4cccn4c4cccnc43)CC2)cc1`, the Potency is reported as “inactive” and the cell number change is reported as 25.5%. In the case of `CCCn1c(NC(=O)c2ccco2)nc2ccccc21`, the Potency is reported as “inactive” and the cell number change is reported as -15.8%. For `CCCCCOc1ccc(/C=C/C(=O)NCCc2nc3ccccc3[nH]2)cc1OC`, the Potency was 13 µM (active) and the cell number change was -28.6%. With `CC1=[N+]([O-])C(C)(C)C(C)N(O)C1=O` (stereo unspecified) the Potency was “inactive” and the cell number change was 1.53%. In the case of `CC(C)c1c(C(=O)N/N=C/c2ccccc2OCc2c(F)cccc2Cl)nnn1-c1nonc1N`, the Potency is reported as “inactive”. In the case of `O=C(O)c1cc(=O)c2cc(Cl)ccc2o1`, the Potency is reported as 23.1 µM (active) and the cell number change is reported as -8.2%. In the case of `COc1ccccc1N1CCN(C(=O)c2cc(C)oc2C)CC1`, the Potency is reported as “inactive” and the cell number change is reported as 9.51%. For `CCOC(=O)Cc1csc(NS(=O)(=O)c2ccc(C(F)(F)F)cc2)n1`, the Potency was “inactive” and the cell number change was 3.37%. With `CCc1ccccc1NC(=O)COC(=O)c1cccs1` the Potency was “inactive” and the cell number change was -3.91%. With `COc1cc(/C=C2\SC(=S)N(CCCCC(=O)O)C2=O)ccc1OS(=O)(=O)c1ccc(C)cc1` the Potency was 20.6 µM (active) and the cell number change was -25.4%. For `COc1ccc(OC)c(S(=O)(=O)Nc2ccc3oc(C)c(C(C)=O)c3c2)c1`, the Potency was “inactive” and the cell number change was -9.21%. For `O=C(c1ccc2c(c1)OCO2)C1CCCN(Cc2cc(F)ccc2-n2cccn2)C1` (stereo unspecified), the Potency was “inactive” and the cell number change was 10%. With `COCCn1c(C(F)(F)F)ccc(NC(=O)c2ccccc2)c1=O` the Potency was 8.2 µM (active) and the cell number change was 27.8%. For `O=C(O)c1cc([N+](=O)[O-])ccc1N1CCC(Cc2ccccc2)CC1`, the Potency was “inactive” and the cell number change was 4.05%. For `CCOCCCNc1c2c(nc3cc(-c4ccc(F)cc4)nn13)CCC2`, the Potency was “inactive” and the cell number change was 9.58%.
